Source: PubChem
This is a sample that favours compounds with a hit; in the whole collection about 7.3% have one here.
ELG1 genotoxic: inducers of genotoxicity in HEK293T ELG1-luciferase cells | Potency, µM (highest dose often 46 µM), for the others: at the top dose activity change, positive = activation, actives largely listed as activators | actives 1.3% (n = 330,000) | HEK293T ELG1-luciferase reporter, luminescence, 16 h; also: % of control where 0% means no effect; nearly all actives have a fitted effect of over 60% in size
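Genotoxicity was scored as increased ELG1-luciferase reporter signal, measured by ONE-Glo luminescence (30 min, room temperature). Compound or vehicle exposure of the HEK293T reporter cells lasted 16 hr at 37°C.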
Luc counter: counter-screen: inhibitors of Kinase-Glo firefly luciferase | Kinase-Glo luciferase, ATP luminescence, 8 min | actives 0.28% (n = 200,000) | Q27757 | Potency, µM (highest dose often 38.3 µM), for the others: top-dose activity change, negative = inhibition, most hits filed as inhibitors | AID 1379; also: % is scaled to controls: 0 for no effect and ±100 for the full control effect; nearly all actives have a fitted effect of over 60% in size
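Compounds were added to a substrate mix at pH 7.2 (50 mM imidazole, 10 uM ATP, within the enzyme's linear range), followed by Kinase-Glo detection reagent; luminescence was measured after 8 minutes at ambient temperature.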
Rab9 promoter act: activates the Rab9 promoter. Huh7 Rab9 promoter-luciferase reporter, luminescence, 24 h. AID 485297. Potency, µM (doses to about 9.22 µM), without a hit: top-dose activation, negative = inhibition, usual class: activators. actives 2.8% (n = 320,000); also: % of control where 0% means no effect; nearly all actives have a fitted effect of over 60% in size
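Steps: seed 1500 Huh7 Rab9-luc cells per well, rest 2 h at 37 °C; add compound in DMSO; incubate 24 h; add luciferase reagent, 10 min ambient; read luminescence.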
SMN2 splice up: enhancers of SMN2 splice variant expression; HEK293 SMN2-luciferase splicing reporter, luminescence, 30-36 h; Potency, µM (highest dose often 46.1 µM), for the others: at the highest dose activity change, positive = activation, usual class: activators; actives 2.8% (n = 210,000); also: % of control where 0% means no effect; nearly all actives have a fitted effect of over 55% in size
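HEK293 cells carry an SMN2 minigene-luciferase reporter in which exon 7 inclusion puts luciferase in frame. Cells were seeded at 2000 cells/well, attached for 10-12 hours, then exposed to compounds for 30-36 hours at 37C before ONE-Glo luminescence.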
NPC1 promoter act: NPC1 promoter activation. AID 485313. actives 2.4% (n = 320,000). Huh7 NPC1 promoter luciferase reporter, 24 h. Potency, µM (series often up to 9.22 µM), for inactives: top-dose activation, hits mostly activators; also: % of control where 0% means no effect; nearly all actives have a fitted effect of over 60% in size
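Quantitative HTS used a cell-based reporter: Huh7 cells stably bearing the NPC1 promoter upstream of luciferase were treated with compounds for 24 h, and promoter activation was read as luminescence.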
FLuc counter: inhibits or activates purified firefly luciferase, miR-21 counter-screen; purified FLuc, Km substrates, luminescence inhibition; Potency, µM (doses to about 57.5 µM), for the others: top-dose activity change, negative = inhibition, hits mostly inhibitors; actives 6.9% (n = 360,000); AID 588342;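 also: plate controls were vehicle for no effect and reference inhibitor for full effect; nearly all actives have a fitted effect of over 55% in size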
Target sequence (P08659 whole entry, looked up): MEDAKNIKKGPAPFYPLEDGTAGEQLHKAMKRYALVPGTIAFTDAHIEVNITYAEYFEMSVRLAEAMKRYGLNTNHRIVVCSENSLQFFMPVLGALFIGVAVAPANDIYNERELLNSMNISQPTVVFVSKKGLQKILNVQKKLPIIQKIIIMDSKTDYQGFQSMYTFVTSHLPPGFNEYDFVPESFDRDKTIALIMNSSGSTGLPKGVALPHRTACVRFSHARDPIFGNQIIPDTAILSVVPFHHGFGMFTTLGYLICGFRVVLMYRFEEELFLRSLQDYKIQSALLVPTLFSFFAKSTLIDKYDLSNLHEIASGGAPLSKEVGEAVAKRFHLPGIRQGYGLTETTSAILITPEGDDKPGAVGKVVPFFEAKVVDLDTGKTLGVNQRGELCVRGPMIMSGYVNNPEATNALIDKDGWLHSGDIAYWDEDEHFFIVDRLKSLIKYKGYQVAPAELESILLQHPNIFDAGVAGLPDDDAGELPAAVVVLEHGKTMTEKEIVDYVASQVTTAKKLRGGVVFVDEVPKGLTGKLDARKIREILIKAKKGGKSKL
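Purified P. pyralis luciferase, 10 nM final, with Km-level 10 uM D-luciferin and 10 uM ATP in 50 mM Tris acetate pH 7.5, 10 mM Mg acetate, 0.01% Tween-20, 0.05% BSA; 6-point qHTS titration about 60 µM downward; luminescence read.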
* marks the source's active call; other numbers are inactive results; u = inconclusive; x = no result given; [ ] = another dose, or the depositor's remark. Calls follow the shape of the dose curve; as a rule, active = well fitted curve in the direction sought with a large enough effect; inconclusive = small, poorly fitted or top-dose-only effect, or another doubt; inactive = no such curve, though single readings can be large; an effect the other way counts as inactive or inconclusive. Potency is read from the fitted curve at half-maximal effect.

SMILES	ELG1 genotoxic	Luc counter	Rab9 promoter act	SMN2 splice up	NPC1 promoter act	FLuc counter
O=C(Oc1ccc(/C=N/Nc2ccccc2)cc1)c1ccccc1	u	-1.8%	6.5%	-16.7%	19.6%	u
CC(C)n1c(SC2C(=O)CC(C)(C)CC2=O)nc2c1c(=O)n(C)c(=O)n2C	9.8%	3.0%	5.3%	11.2µM*	-3.7%	0.2%
O=C(NNc1nc2cc3c(cc2s1)OCO3)c1ccccc1	8.7%	1.1%	-1.1%	21.5%	0.7%	u
Nc1ccc(C(=O)Nc2ccc3nc(-c4ccncc4)[nH]c3c2)cc1	-1.8%	-0.8%	11.2%	u	-0.4%	16.9µM*
CCCCCc1ccc(-c2ccc(/C=C/C(=O)O)cc2)nc1	u	-1.7%	u	-34.8%	u	0.379µM*
COc1ccccc1C(=O)Oc1ccc(C(C)(C)C)cc1	4.2%	-3.0%	3.9%	-30.2%	-0.5%	6.01µM*
Cn1cc(/C=C/C(=O)c2ccccc2)c2ccccc21	1.83µM*	x	1.26µM*	x	1.58µM*	0.536µM*
COc1cc2c(C(=O)N3CCN(c4cccc(C)c4)C(C)C3)cn(CC(C)C)c(=O)c2cc1OC (stereo not drawn)	x	x	x	-12.9%	x	2.5%
Cc1cccc(-c2noc(Cc3ccc(Cl)cc3)n2)c1	18.4µM*	2.5%	u	u	27.7%	u
Cc1ccc(-n2nnnc2SCC(=O)Nc2ccc3c(c2)OCCO3)cc1C	0.0%	-3.4%	-0.9%	-44.6%	0.8%	-15.9%
COC(=O)c1ccc(C(NC(=O)OCc2ccccc2)/C(F)=C/[C@@H](C)C(=O)Nc2ccc(OC)cc2)cc1 (stereo partly drawn)	x	-1.2%	x	-10.9%	x	x
COC(=O)c1cc2c(s1)-c1ccccc1OC2	10.4%	-0.2%[39.9 µM]	-10.6%	2.0%	8.0%	23.9µM*
N[C@H](CCC(=O)NCC(=O)O)C(=O)O	x	3.7%	x	1.1%	x	x
O=C(NN=C1C2CC3CC(C2)CC1C3)c1ccccc1O	-3.0%	x	-2.8%	x	-8.1%	16.9µM*
CCOc1ccc(-c2cccc(NS(=O)(=O)c3ccc([N+](=O)[O-])cc3)c2)nn1	-1.2%	x	-1.5%	x	3.1%	5.1%
O=c1c2ccccc2nnn1COc1ccc(F)cc1Cl	u	-4.7%	2.51µM*	u	u	u
CCCOc1ccc(C(=O)Nc2cc(-c3nc4ccccc4[nH]3)ccc2C)cc1	x	x	x	-2.5%	x	u
COc1cccc(OCc2cc(C(=O)N3CCC(c4ccncc4)CC3)no2)c1	2.8%	x	-24.6%	x	-22.3%	-3.1%
N=C1CCC[C@@H]1C(=S)SCCC(N)=O	x	-4.3%[7.66 µM]	x	-5.1%[9.22 µM]	x	x
Cc1ccc(C)c(C(=O)N2CCC(c3nc4c(nnn4Cc4ccccc4)c(=O)[nH]3)CC2)c1	x	x	x	u	x	2.2%
CCN1CCOC(=O)C1CC(=O)Nc1ccc(C)c(Cl)c1 (stereo not drawn)	x	x	x	1.6%	x	-5.6%
O=C(Nc1ccccc1)OCCOc1ccccc1	11.6µM*	-1.3%	0.891µM*	u	3.98µM*	10.7µM*
CN(CC(=O)Nc1ccc(Cl)c(C(F)(F)F)c1)C(=O)c1cn2ccccc2n1	23.1µM*	x	-0.5%	x	-4.8%	u
c1ccc(Nc2ccccc2Nc2ccccn2)nc1	0.1%	2.0%	0.7%	-9.7%	2.2%	-2.2%
Cc1c(C(=O)NCC2CCCO2)oc2ccc(S(=O)(=O)N3CCCCC3)cc12 (stereo not drawn)	-2.8%	-1.6%	-5.2%	-13.2%	-2.2%	5.2%
SMILES	ELG1 genotoxic	Luc counter	Rab9 promoter act	SMN2 splice up	NPC1 promoter act	FLuc counter
O=C(COc1ccccc1)Nc1cccc(-c2nnc(-c3ccccc3)o2)c1	-8.5%	-3.6%	28.2%	u	u	12µM*
COc1ccccc1N1CCN(c2nc(-c3ccccc3)cc(C(F)(F)F)n2)CC1	-4.2%	-0.5%	-0.5%	-12.1%	-0.9%	0.4%
CCOC(=O)C1CCN(C(=O)C2CCN(S(=O)(=O)c3c(C)noc3/C=C/c3ccc(C)cc3)CC2)CC1	x	x	x	x	x	7.0%
Cc1ccc(-c2csc(=Nc3ccccc3)n2Cc2ccc3c(c2)OCO3)cc1	x	x	x	u	x	-44.0%
COc1ccc(-n2c(C)cc(/C=C(\C#N)C(=O)NCc3ccco3)c2C)cc1	-0.1%	4.4%	0.2%	-7.4%	8.0%	12µM*
Cn1cccc1-c1nc2ccc([N+](=O)[O-])cc2[nH]1	u	x	2.24µM*	x	2.82µM*	12µM*
Nc1ccc(C#Cc2ccccc2)cc1	u	4.4%	29.9%	23.9%	21.7%	15.1µM*
Nc1c(C(=O)Nc2cccc(F)c2)c2ccccn2c1C(=O)c1ccccc1	x	x	x	0.8%	x	-0.9%
CC1CCCCC12NC(=O)N(CC(=O)NC(=O)Nc1ccc3c(c1)OCCO3)C2=O (stereo not drawn)	u	-2.6%	3.55µM*	12.6µM*	2.82µM*	10.7µM*
Cc1ccccc1-c1noc(-c2cccs2)n1	u	-10.1%	2.82µM*	u	u	7.57µM*
N[C@H](CS)C(=O)O	x	x	x	2.6%	x	x
CCOC(=O)c1csc(Nc2nc3ccc(F)cc3s2)n1	1.0%	-9.2%	22.7%	-21.1%	14.3%	-15.7%
COc1ccc(-c2csc(N3C(=N)SCC3=O)n2)cc1	1.64µM*	-6.9%	0.398µM*	1µM*	0.447µM*	0.426µM*
Cc1ccc(/C(N)=N/OC(=O)c2cc(-c3ccccc3)nc3ccccc23)cc1	-0.4%	-3.2%	-0.6%	7.4%	-0.4%	13.5µM*
CC(C)c1ccc(NC(=O)c2cccc(NC3=NC4CS(=O)(=O)CC4S3)c2)cc1 (stereo not drawn)	10.7%	x	2.8%	x	20.2%	6.01µM*
CCOC(=O)c1ccn(-c2nc(-c3cccc(OC)c3)cc(C(F)(F)F)n2)n1	x	x	x	1.6%	x	-6.2%
CCOC(=O)c1ccc2[nH]c3ccccc3c2c1	10.0%	0.1%	u	u	17.7%	19µM*
N/C(=N\OC(=O)CCCc1ccccc1)c1ccccc1Cl	u	x	1.6%	x	1.9%	6.75µM*
Cc1ccc(/C=C/C(=O)CCC(=O)O)cc1	12.9%	1.1%	u	x	22.0%	6.75µM*
COc1ccccc1CNC(=O)C(=O)c1cn(CC(=O)N2CCCC2)c2ccccc12	2.6%	x	6.5%	x	16.7%	u
Cc1ccc(C(=O)NCCc2ccccc2)cc1	u	x	0.0398µM*	x	u	0.536µM*
COC(=O)/C=C1/S/C(=N/N=C/c2ccco2)NC1=O	2.2%	x	1.5%	x	-1.2%	u
Cc1cccc(/C=C/c2nc3ccccc3c(=O)[nH]2)c1	8.2µM*	-20.4%	u	4.47µM*	u	1.07µM*
O=C(Nc1cccnc1)c1coc(=O)c2ccccc12	1.0%	2.3%	-0.6%	-4.3%	-10.0%	0.9%
COc1ccccc1NC(=S)N1CCC(c2nc3cc(C)c(C)cc3[nH]2)CC1	5.6%	-1.6%	21.9%	-1.4%	4.3%	13.5µM*
Cc1ccccc1NC(=O)c1cc(=O)c2ccccc2o1	1.7%	-1.8%	14.7%	-2.9%	2.9%	-15.2%
O=C(NCCC1=CCCCC1)NC12CC3CC(CC(C3)C1)C2	u	1.4%	0.891µM*	-12.3%	0.631µM*	3.38µM*
O=C(N/N=C\c1cccc(F)c1)c1ccc(Cn2cc(Br)c([N+](=O)[O-])n2)o1	-0.2%	-3.5%	-21.0%	x	1.5%	u
O=S(=O)(O)c1cc(N=[N+]([O-])c2cc(S(=O)(=O)O)c3ccccc3c2)cc2ccccc12	x	-2.8%[7.66 µM]	x	-11.5%[9.22 µM]	x	x
